The structures appear in SMILES notation. Activity calls are given as the source filed them. The call rests on the fitted dose curve; in most records, active means well fitted curve in the direction sought with a large enough effect; inconclusive means small, poorly fitted or top-dose-only effect, or effect the other way, or another doubt; inactive means no such curve, though single readings can be large or run the other way.

The nature of this experiment: qHTS for Inhibitors of Cell Surface uPA Generation: Validation Assay (AID 493164).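 Further: RAW 264.7 macrophage cells exposed to compound for 18 h.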 To be noted: mouse cells, plasminogen activation; series mostly up to 38.3 µM. An excerpt: NIH Chemical Genomics Center [NCGC]
NIH Molecular Libraries Probe Centers Network [MLPCN]
Assay Submitter (PI): Thomas Bugge
The overall objective of this project is to perform a quantitative high throughput screen (qHTS) to identify novel compounds that inhibit the generation of cell surface urokinase activity. The urokinase plasminogen activator (uPA) is one of the two primary endogenous systems that mediate plasminogen activation into plasmin. Members of this system, including uPA and its receptor (uPAR), are overexpressed in several malignant tumors. This system plays a major role in adhesion, migration, invasion and metastasis of cancer cells. Small molecule inhibitors of the uPA system will serve as probes to understand the molecular mechanisms of the uPA cascade and better understanding the microenvironmental circumstances that facilitate the activation of plasminogen by uPA, and finally may provide novel candidate agents for anticancer drug therapy.
[…] […] Upon inhibition of the uPA activation cascade, the subsequent cell surface uPA activity-dependent translocation of LF into the cytoplasm is inhibited. ATP-Lite is used to measure intracellular ATP concentrations, which remain increased if LF entry into the cytoplasm is inhibited. This validation assay was performed using a small set of validation compounds.
uPA assay protocol summary:
RAW 264.7 cells were maintained in DMEM medium (Invitrogen, Carlsbad, CA) at 37C under a humidified atmosphere containing 5% CO2 and 95% air. The medium contained 10% FBS, 1 mM sodium pyruvate and 50 U/ml penicillin/streptamycin (Invitrogen, Carlsbad, CA). All compounds were screened as 7-point titration from 2.45 nM to 38.3 uM final concentration. The assay was performed in 1536-well format plate as follows:
1.Dispensing RAW 264.7 cells into 1536-well, white walled tissue culture plates at a density of 4000 cells/well (4 uL).
2.Incubation at 37 C in a 5% CO2 incubator overnight.
3.Serially diluting compounds (1:5 serial dilution; 0.0024 uM to […] final concentration) in 23 nl DMSO.
5.Incubating the compound and reagent-treated plates for 18 hours at 37 C in a 5% CO2 incubator.
6.Adding ATP-Lite (3 ul).
7.Reading plates by ViewLux with an exposure length of 5 seconds.
(qHTS replaces the single test concentration by a dilution series.)
With `COc1ccc(/C=C/C(=O)Nc2ccccc2C(=O)O)cc1OC`, the result was inactive.

On to `Cc1ccc(O)c(N=Nc2ccccc2)n1`, for which the call was inactive.

Take `CN(C)CCCO[C@@H]1[C@H]2OC(C)(C)O[C@H]2O[C@@H]1[C@H](O)CO`: the compound was called inactive.

Turning to `O=C(O)[C@@H]1C[C@H](C(=O)O)N1`, the call was inactive.

As for `NCCCS(=O)(=O)O`, the compound was classed as inactive.

`COc1cc(OC)c(/C=C2/C(=O)Nc3ccccc32)c(OC)c1`: the compound was classed as inactive.

Regarding `CCCCC/C=C\CC(O)/C=C/c1cccc(CC(O)CCCCO)n1` (stereo not given), the outcome was inactive.

Take `Cc1ccc(C(=O)O[C@H](C(=O)O)[C@@H](OC(=O)c2ccc(C)cc2)C(=O)O)cc1` (tested in a mixture with another compound): the call was inactive.

For `CC[C@@H](C)[C@H]1O[C@]2(CC[C@H]1C)C[C@@H]1C[C@@H](CC=C(C)[C@@H](O[C@H]3C[C@H](OC)[C@@H](O[C@H]4C[C@H](OC)[C@@H](O)[C@H](C)O4)[C@H](C)O3)[C@@H](C)C=CC=C3CO[C@@H]4[C@H](O)C(C)=C[C@@H](C(=O)O1)[C@]34O)O2`, the result was inactive.

`Fc1ccc(C(OCCCc2cnc[nH]2)c2ccc(F)cc2)cc1`: the result was inactive.

As to `Nc1ncnc2c1ncn2[C@@H]1O[C@H](COP(=O)(O)CP(=O)(O)OP(=O)(O)O)[C@@H](O)[C@H]1O`, the outcome was inactive.

Consider `Ic1ccc(N2CCN(Cc3c[nH]c4ncccc34)CC2)cc1`, for which the outcome was inactive.

Turning to `C[N+]1(C)CCC(OC(=O)C(c2ccccc2)c2ccccc2)CC1`, the call was inactive.

Consider `NCCCCC(=O)O`, for which the result was inactive.

Consider `COc1cccc(C(=O)NCCN2CCN(c3ccc(Cl)cc3)CC2)c1`, for which the result was inactive.

Take `O=C1NC(=O)/C(=C/c2ccc3nccnc3c2)S1`: the compound was called inactive.

Regarding `CO/S(=N\S(=O)(=O)c1ccc(Cl)cc1)c1ccc([N+](=O)[O-])cc1` (stereo not given), the compound was classed as inactive.

For `C[N+](C)(C)CCOP(=O)(O)OP(=O)([O-])OC[C@H]1O[C@@H](n2ccc(N)nc2=O)[C@H](O)[C@@H]1O`, the compound was classed as inactive.

In the case of `O=S(=O)(c1cccc2c(I)cccc12)N1CCCNCC1`, the compound was called inactive.

For the compound `CC(C)Cc1ccc([C@H](C)C(=O)O)cc1`, the result was inactive.

With `CNc1ncnc2c1ncn2[C@@H]1O[C@H](CO)[C@@H](O)[C@H]1O`, the compound was called inactive.

Turning to `S=C(S)OC1CC2CC1C1CCCC21` (stereo not given), the compound was classed as inactive.

As for `Oc1ccccc1O`, the compound was classed as inactive.

For `CCCCCCCC/C=C\CCCCCCCC(=O)NCCO`, the compound was classed as inactive.

On to `NC(=O)C(=O)O`, for which the call was inactive.

In the case of `O=C(O)CCCC[C@@H]1CCSS1`, the compound was classed as inactive.

For `O=Nc1ccc2oc(=O)ccc2c1`, the result was inactive.

As to `NCCNC(=O)c1ncsc1-c1cccc(F)c1`, the call was inactive.

Regarding `OCC1O[C@H](O)C(Cl)C(O)C1O` (stereo not given in full), the compound was called inactive.

As to `O=C1/C(=C/c2ccsc2)CC/C1=C\c1cccs1`, the outcome was inactive.

Turning to `Clc1ccc(N2CCN(Cc3c[nH]c4ncccc34)CC2)cc1`, the result was inactive.

Take `CC(=O)SCC[N+](C)(C)C`: the compound was called inactive.

`Nc1ncnc2c1c(I)cn2[C@@H]1C[C@H](N)[C@@H](O)[C@H]1O`: the compound was classed as inactive.

As to `Cc1ccc(S(=O)(=O)/C=C/C#N)cc1`, the call was inactive.

For the compound `N=C(N)SCCc1ccc(CCSC(=N)N)cc1`, the compound was called inactive.

Regarding `O=C1O/C(=C/Br)CCC1c1cccc2ccccc12` (stereo not given), the compound was classed as inactive.

Regarding `O=C1C(SCCO)=C(SCCO)C(=O)c2ccccc21`, the call was inactive.

On to `CC(=O)N[C@H](C(=O)O)C(C)(C)SN=O`, for which the result was inactive.

Regarding `CCNC(=O)[C@H]1O[C@@H](n2cnc3c(N)nc(NCCc4ccc(CCC(=O)O)cc4)nc32)[C@H](O)[C@@H]1O`, the compound was classed as inactive.

Turning to `O=C(O)c1cc(=O)c2ccccc2[nH]1`, the call was inactive.

Values taken from PubChem BioAssay (NCATS).
